The panel holds about 83,000 compounds, 20% with a hit somewhere; the sample as a whole holds those more often.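 Cell lines were cultured in 96-well plates, exposed to a single compound concentration, and assessed for percent growth 48 hours later.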 Calls of active or inactive are those of the source. The calls were made as follows: active = growth percent below 10; inactive = the rest.
Columns and labels:
Assay in all cases: NCI-60 one-dose screen, 48 h (100 = growth as untreated, 0 = no growth, -100 = all killed)
Conditions in all cases: 10 µM unless noted
[1] = system: HT29 colon
[2] = system: SNB-75 CNS
[3] = system: SNB-19 CNS
[4] = system: U251 CNS
[5] = system: SK-MEL-5 melanoma
[6] = system: UACC-62 melanoma
[7] = system: LOX IMVI melanoma
[8] = system: SK-MEL-28 melanoma
[9] = system: EKVX NSCLC
[10] = system: SN12C renal
[11] = system: UO-31 renal
[12] = system: TK-10 renal
[13] = system: ACHN renal
[14] = system: CAKI-1 renal
[15] = system: A498 renal
[16] = system: CCRF-CEM leukemia
[17] = system: MOLT-4 leukemia
[18] = system: SR leukemia
[19] = system: SK-MEL-2 melanoma

Measured: growth

COc1ccc2c(c1)/C(=C\c1c[nH]c3ccc(F)cc13)C(=O)N2
inactive: [1] 86.1% | [2] 86.7% | [3] 93.9% | [4] 83.4% | [5] 97% | [6] 90.7% | [7] 74.3% | [8] 105% | [9] 64.8% | [10] 82.2% | [11] 57.8% | [12] 96.2% | [13] 52.7% | [14] 56.7% | [15] 68.9% | [16] 78.9% | [17] 50.6% | [18] 46.4%

CC1=C(C(=O)Nc2ccccc2)C(c2ccc3c(c2)OCCO3)NC(=O)N1 (stereo unspecified)
inactive: [1] 108% | [2] 102% | [3] 99.6% | [4] 105% | [5] 101% | [6] 101% | [7] 94.7% | [8] 111% | [19] 125% | [10] 100% | [11] 87% | [12] 133% | [13] 104% | [14] 95.6% | [15] 101% | [17] 101% | [18] 92.9%

COc1ccc(-c2cn(-c3ccccc3)c(-c3ccccc3)n2)cc1OC
inactive: [1] 19.4% | [2] 95.9% | [3] 117% | [4] 29.2% | [5] 74.5% | [6] 62.4% | [7] 14.5% | [8] 102% | [9] 84.9% | [10] 71.9% | [11] 52.1% | [12] 99.4% | [13] 64.4% | [14] 79.3% | [15] 104% | [17] 77% | [18] 11.3%
active: [16] -66.6%

O=C(Nc1ccc(C2=NCCCN2)cc1)Nc1ccc(C2=NCCCN2)cc1
inactive: [1] 92.4% | [2] 94.5% | [3] 96.7% | [4] 93.7% | [5] 69.7% | [6] 87.7% | [7] 89.9% | [8] 86.9% | [19] 49% | [9] 64.1% | [10] 94.8% | [11] 90.1% | [13] 87.7% | [14] 79.3% | [15] 77.4% | [17] 71.6% | [18] 69.8%

Cn1cc(-c2csc(-c3c[nH]c4ncccc34)n2)c2cc(F)cnc21
inactive: [1] 90.6% | [2] 66.2% | [3] 89% | [4] 83.3% | [5] 61.4% | [6] 64.7% | [7] 64.3% | [8] 96.2% | [19] 89.7% | [9] 51.9% | [10] 78.1% | [11] 55.6% | [12] 54.3% | [14] 45.1% | [15] 70.4% | [16] 66.1% | [17] 80.5%

Cc1ccccc1-c1cc(Cc2ccccc2O)c(=O)[nH]n1
inactive: [1] 139% | [2] 106% | [3] 123% | [4] 103% | [5] 94.8% | [6] 95.3% | [7] 100% | [8] 131% | [9] 67% | [10] 97.4% | [11] 71.1% | [12] 130% | [13] 94.9% | [14] 88.8% | [15] 110% | [17] 86.7% | [18] 92.5%
active: [16] -49.5%

COc1ccc2nc(NC(=O)c3cc(-c4ccc(F)cc4)n4nc(-c5ccccc5)cc4n3)sc2c1
inactive: [1] 92.5% | [2] 80.4% | [3] 83.3% | [4] 64.2% | [5] 55.5% | [6] 67.9% | [7] 67.9% | [8] 73.1% | [9] 79.5% | [10] 88.6% | [11] 73.6% | [12] 134% | [13] 67.5% | [14] 77.5% | [15] 83.4% | [16] 64.1% | [17] 96.1% | [18] 77.5%

OCc1nnn(-c2ccccc2)c1CO
inactive: [1] 103% | [2] 94.8% | [3] 115% | [4] 104% | [5] 107% | [6] 101% | [7] 100% | [8] 128% | [19] 113% | [9] 121% | [10] 102% | [11] 89.4% | [13] 107% | [14] 111% | [15] 101% | [16] 102% | [17] 106% | [18] 104%

NC(=O)c1ccccc1NC(=O)c1ccccc1Cl
active: [18] -9.77%
inactive: [1] 118% | [2] 92.8% | [3] 98.4% | [4] 106% | [5] 106% | [6] 97.4% | [7] 106% | [8] 112% | [19] 129% | [9] 103% | [10] 101% | [11] 82.8% | [12] 141% | [13] 104% | [15] 98.3% | [16] 97.3% | [17] 63.7%

CCOC(=O)C1=NN(c2ccc(Cl)cc2)C2C3N(c4ccc(Cl)cc4)N=C(C(=O)OCC)N3c3ccccc3N12 (stereo unspecified)
inactive: [1] 93.3% | [2] 91.1% | [3] 118% | [4] 114% | [5] 92.7% | [6] 101% | [7] 113% | [8] 108% | [19] 102% | [9] 104% | [10] 111% | [11] 92.6% | [12] 119% | [13] 121% | [15] 131% | [17] 47.4% | [18] 40.4%

Cc1ccc([N+](=O)[O-])cc1NC(=O)Nc1cccc(F)c1
inactive: [1] 79.8% | [2] 90.2% | [3] 64.1% | [4] 64.3% | [5] 60.5% | [6] 71.8% | [7] 82.4% | [8] 108% | [19] 86% | [9] 48.6% | [10] 88.9% | [11] 67.7% | [13] 67.7% | [14] 53.4% | [15] 78.3% | [16] 54.4% | [17] 62% | [18] 62.6%

CCOC(=O)c1c2c(c(C)n1Cc1ccccc1)-c1nc(N)ncc1CC2
inactive: [1] 115% | [2] 90.3% | [3] 101% | [4] 106% | [5] 105% | [6] 77.2% | [7] 92.6% | [8] 128% | [19] 125% | [9] 88.9% | [10] 102% | [11] 79.7% | [12] 103% | [13] 92.2% | [15] 88.2% | [16] 93.7% | [17] 95.7% | [18] 86.2%

Nc1cc(Cl)c(S(N)(=O)=O)cc1S(N)(=O)=O
inactive: [1] 122% | [2] 86.7% | [3] 113% | [4] 100% | [6] 101% | [7] 101% | [9] 111% | [10] 109% | [11] 102% | [12] 97.5% | [13] 101% | [14] 107% | [15] 116% | [17] 158% | [18] 123%

CCn1c2ccccc2c2ccc(C(C)=O)cc21
inactive: [1] 95.9% | [2] 94.9% | [3] 106% | [4] 101% | [5] 94.4% | [6] 97.9% | [8] 106% | [19] 112% | [9] 99.2% | [10] 114% | [11] 106% | [14] 94.1% | [15] 83.8% | [17] 96.8% | [18] 97.8%

Cc1cc2c(cc1[N+](=O)[O-])NC(CNC(C)C)CC2 (stereo unspecified)
inactive: [1] 88.8% | [2] 67.7% | [3] 87% | [4] 99.2% | [5] 96.8% | [6] 98.7% | [7] 91.3% | [19] 112% | [9] 95.2% | [10] 105% | [11] 90.7% | [13] 99.7% | [14] 99.7% | [15] 102% | [16] 130% | [17] 69.6% | [18] 119%

CCOC(=O)C(Cc1ccccc1)(C(=O)OCC)C(Br)C(=O)c1ccccc1 (stereo unspecified)
inactive: [1] 69.7% | [2] 73.5% | [3] 97.5% | [4] 88.1% | [5] 87.2% | [7] 70.4% | [8] 91% | [19] 83.5% | [9] 88.8% | [10] 88.7% | [11] 37.6% | [12] 69.2% | [13] 44.3% | [14] 52% | [15] 82.4%

Nc1ncc(-c2cnn(C3CCNCC3)c2)cc1-c1nc2cc(Cl)ccc2o1
active: [1] -100% | [2] -97.9% | [3] -91.1% | [4] -100% | [6] -100% | [7] -96.9% | [8] -100% | [19] -90.8% | [9] -27.6% | [10] -100% | [11] -100% | [12] -94.1% | [13] -96.8% | [14] -76.9% | [15] -99.9% | [16] -100% | [17] -91.8%

From PubChem BioAssay (NCI)
